Test results from PubChem BioAssay AID2685 (National Center for Advancing Translational Sciences (NCATS), 2010).
Screen size: about 320,000 compounds; about 2,100 (0.66%) were called active. Inconclusive results (about 53%) are left out. Calls follow the shape of the dose curve; as a rule, active = well fitted inhibition curve with a large enough effect in the signal ratio, with a control signal flat (not every such curve was filed as active); inconclusive = small, poorly fitted or top-dose-only effect, or effect the other way, or a change in a side signal; inactive = flat fitted curve, though single readings scatter; the % refers to the signal ratio. Only a selection was taken, and actives are over-represented in it overall.

Experiment: qHTS Assay for Lipid Storage Modulators in Drosophila S3 Cells;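 as to cell number change: cells counted by Cell Tracker Red CMTPX staining in the red channel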; as to lipid storage change, negative = inhibition: % is scaled to controls: 0 for no effect and ±100 for the full control effect
Conditions: BODIPY lipid droplet fluorescence, 18-24 h, cells fed with added oleic acid; cell number change: measured here: cell count max response; series mostly up to 46.1 µM
Outline: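 Drosophila S3 cells got compounds at several concentrations plus oleic acid (400 uM solution). Laser-scanning cytometry with 488 nm excitation read lipid droplets at 500-530 nm and cells at 575-640 nm. Percent activity was relative to 20 uM Triacsin C.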
Potency is read from the fitted curve at half-maximal effect.

Structure (SMILES)	Potency	cell number change [%]	lipid storage change, negative = inhibition
O=C(/C=C/c1cccc([N+](=O)[O-])c1)c1ccc2c(c1)OCCO2	18.4 µM (active)	-6.34	
Cc1ccc(NC(=O)COC(=O)c2ccc(C)c(S(=O)(=O)N3CCOCC3)c2)cc1	inactive	6.4	
COc1cc(CN2CCC(Cc3ccccc3)CC2)c([N+](=O)[O-])cc1OC	inactive	21.3	
COC(=O)CNC(=O)COc1ccccc1	25.9 µM (active)	0.31	
CCN(CC)S(=O)(=O)c1cc(C(=O)Nc2cccnc2Cl)ccc1Cl	inactive		
Cc1cc(C)c2c(N)c(C(=O)Nc3ccc(C)c(C)c3)sc2n1	inactive	-1.35	
CSc1nsc(SCC(=O)Nc2ccc(OC(C)=O)cc2)n1		-8.58	1.8% [at 9.22 µM] (inactive)
Cn1c(N2CCOCC2)c(/C=N/OC(=O)c2cccnc2Cl)c2ccccc21	inactive		
CC(=O)c1ccc(NC(=O)CSc2ccc3nnc(-c4cccnc4)n3n2)cc1	inactive	1.01	
Cc1ccc(NS(=O)(=O)c2cc(C(=O)O)ccc2Cl)cc1	2.31 µM (active)	-3.53	
CC(C)CC(=O)NC(c1ccccc1)c1c(O)ccc2ccccc12 (stereo not drawn)	inactive	-6.8	
COc1ccc(/C=N/NC(=O)CCN2CCCCC2c2cccnc2)cc1Cn1cc([N+](=O)[O-])cn1 (stereo not drawn)	inactive	-16.7	
COc1cccc(N2C(=NC(=O)CCc3ccccc3)SC3CS(=O)(=O)CC32)c1 (stereo not drawn)	inactive	-7.96	
N=c1c(C(=O)NCC2CCCO2)cc2c(=O)n3ccccc3nc2n1C1CCCCC1 (stereo not drawn)	inactive	-7.39	
COc1ccc(N2CCN(C(c3ccc4ncccc4c3)c3nnnn3C(C)C)CC2)cc1 (stereo not drawn)	inactive	3.49	
COc1ccc(NS(=O)(=O)c2ccc(N3CCN(CCO)CC3)c([N+](=O)[O-])c2)cc1	10.3 µM (active)	-29.2	
O=C(CCN1C(=O)NC2(CCCC2)C1=O)Nc1cccc(S(=O)(=O)N2CCOCC2)c1	inactive	2.63	
Cc1ccc(S(=O)(=O)CC(=O)Nc2ncc([N+](=O)[O-])s2)cc1	inactive	-14.4	
Cc1ccccc1C(=O)c1cccn1CC(=O)NCC(C)c1ccccc1 (stereo not drawn)	inactive	-7.34	
O=[N+]([O-])c1cccc2c(S(=O)(=O)N3CCCCC3)cccc12	inactive	-7.14	
CCOC(=O)c1cc(NC(=O)Cc2ccc(S(=O)(=O)N3CCOCC3)s2)cc(C(=O)OCC)c1	1.16 µM (active)	-15.4	
Cc1cc(C)nc(SCc2cn3c(C)cccc3n2)n1	inactive	13.2	
COc1ccc(C)cc1NC(=O)C1CCCN(S(=O)(=O)c2cccc3cccnc23)C1 (stereo not drawn)	inactive	19.9	
COc1cc(NC(=O)CC2NCCNC2=O)cc(OC)c1 (stereo not drawn)	inactive	2.74	

Structure (SMILES)	Potency	cell number change [%]	lipid storage change, negative = inhibition
CCOC(=O)c1ccc(N2C(=O)c3n[nH]c(C)c3C2c2ccc(OC)cc2)cc1 (stereo not drawn)	inactive	-20.7	
CN(C)c1ccc(C(=O)/C=C/c2cccnc2)cc1	inactive	-3.58	
CC(C)C(=O)Nc1ccc(C(=O)N2CCN(C(=O)c3ccco3)CC2)cc1	4.61 µM (active)	6.86	
Cc1csc(NC(=O)CSC2=NS(=O)(=O)c3cc(F)ccc3N2)n1			27.8% [at 0.0737 µM] (inactive)
CC1(C)CC(N2CCOCC2)=CC(=[N+]2CCOCC2)C1	inactive	3.66	
CSc1cc(C)n(-c2ccccc2C)c(=S)c1C(C)=O	29.1 µM (active)	16.2	
O=C(CCl)N1N=C(c2ccco2)CC1c1cccs1 (stereo not drawn)	23.1 µM (active)	-16	
CC(C)Oc1ccc(CNC(=O)Cn2c(=O)c3cccn3c3cccnc32)cc1	inactive	-16.2	
CCc1c(C)nc(N)n2c(SCC(=O)NC3CCCCC3)nnc12	1.3 µM (active)	19.2	
CCN1c2ccccc2S(=O)(=O)c2ccccc21	1.84 µM (active)	-15.5	
COc1ccc(N(C)S(=O)(=O)c2cccc(C(=O)Nc3nnc(C)s3)c2)cc1	inactive	-20.6	
O=C(Cc1cccc(F)c1)N1CCCC(CO)(Cc2ccc(F)cc2F)C1 (stereo not drawn)	inactive	17.6	
CC(=C1C(=O)c2ccccc2C1=O)N1CCN(Cc2ccccc2)CC1	inactive	11.8	
CS(=O)(=O)N(CC(=O)N1CCN(c2ccccc2F)CC1)C1CCCCC1	inactive	-9.38	
COc1ccccc1C(CC(=O)Nc1ccc(C)c(C)c1)c1ccc(OC(C)C)cc1 (stereo not drawn)	inactive	11.9	
O=C(CCN1C(=O)/C(=C/c2ccccc2F)SC1=S)NC1C=CS(=O)(=O)C1 (stereo not drawn)	inactive		
CCc1cc(=O)oc2c(C)c(OCC(=O)N3CCC(C(=O)O)CC3)ccc12	inactive	-9.69	
NS(=O)(=O)c1ccc(CCNC(=O)C(=O)NCC2OCCN2S(=O)(=O)c2ccc(Cl)cc2)cc1 (stereo not drawn)	inactive	-8.07	
CCCCC(=O)Nc1cccc(-c2nc3ncccc3o2)c1	inactive	0.0678	
CC(C)OCCCNc1nc(-c2ccccc2)nc2ccccc12	inactive	-18	
Cn1cc(Br)c(NS(=O)(=O)c2ccc(Cl)s2)n1	inactive	7.84	
COC(=O)c1ccc(-c2c(-c3ccccc3)ncc3cc(F)ccc23)cc1	inactive	-9.19	
Cc1cc(Cl)c(S(=O)(=O)NC(C(=O)O)c2ccccc2)cc1OCC(N)=O (stereo not drawn)	inactive	6.34	
O=C(CCN1C(=O)/C(=C/c2ccccc2F)SC1=S)Nc1ccccn1	inactive	23.3	

Structure (SMILES)	Potency	cell number change [%]	lipid storage change, negative = inhibition
O=C(Nc1ncc(Cc2cccc(C(F)(F)F)c2)s1)C1CCCO1 (stereo not drawn)	inactive	-4.39	
O=C(C1=C(O)C(=O)N(CCN2CCOCC2)C1c1ccc(F)cc1)c1cccs1 (stereo not drawn)	18.4 µM (active)	-5.07	
CNc1cc(C)c(C#N)c2nc3ccccc3n12	inactive	-18.9	
CC(Oc1cc2oc(=O)c3c(c2cc1Cl)CCC3)C(=O)NCCN1CCOCC1 (stereo not drawn)	inactive	9.27	
CC(C)NC(=O)C(OC(=O)c1ccccc1)C(OC(=O)c1ccccc1)C(=O)O (stereo not drawn)	inactive	7.86	
Cc1ccccc1OCCCCCNCCO	inactive	2.5	
O=C1c2ccccc2CN1Cc1ccccc1	inactive	10.2	
Cc1ccc(NS(=O)(=O)c2ccc(NS(=O)(=O)c3cccs3)cc2)cc1	inactive		
CC(C)Cn1c(CN(C)Cc2ccccc2)nc2c1c(=O)n(C)c(=O)n2C	inactive		
Cc1cc(C)c(OCCCCCNCCO)c(C)c1	25.9 µM (active)	-17.5	
O=C(CN1CCCCCC1)N1c2ccccc2C=Cc2ccccc21	23.1 µM (active)	-1.69	
Cc1ccc(-c2c(C(=O)N/N=C/c3ccco3)nnn2-c2nonc2N)cc1	inactive	-15	
CCCS(=O)(=O)N1CCC(C(=O)NCC2CCCO2)CC1 (stereo not drawn)	inactive		
CCOc1ccccc1CNC(=O)CCCn1ncn2c(cc3occc32)c1=O	29.1 µM (active)	-5.42	
CC1CCC2(CC1)NC(=O)N(CC(=O)Nc1ccc3c(c1)CCC3)C2=O (stereo not drawn)	inactive	-0.637	
N=C1C(=O)OCC1c1ccccc1NC(=O)c1ccc(F)cc1 (stereo not drawn)	inactive	-9.08	
Nc1nonc1-n1nnc(C(=O)N/N=C/c2ccoc2)c1-c1ccccc1	inactive	11.3	
CN1[C@@H](CC(=O)c2ccccc2)CCC[C@H]1C[C@H](O)c1ccccc1	inactive	9.08	
Nc1cc(C(=O)OCC(=O)N2CCCC2=O)ccc1Cl	inactive		
O=C(Nc1cnccn1)Nc1cccc(Cl)c1Cl	inactive	-0.957	
NC(=O)C1=C[C@@H](c2coc3ccccc3c2=O)C[C@@H](OCc2ccc(CO)cc2)O1	inactive	16	
O=C(c1cc(-c2ccc(Cl)cc2)on1)N1CCN(c2ccc(F)cc2)CC1	20.6 µM (active)	8.11	
CCOCCOc1cccc(C(=O)NC(c2ccccc2)C(C)C)c1 (stereo not drawn)	inactive	13.4	
CN(Cc1c(C(=O)N/N=C/c2c(F)cccc2Cl)nnn1-c1nonc1N)c1ccccc1	inactive	8.36	

Structure (SMILES)	Potency	cell number change [%]	lipid storage change, negative = inhibition
COCCNC(=O)CC(NS(=O)(=O)c1ccc(NC(C)=O)cc1)C(C)C (stereo not drawn)	5.8 µM (active)	-2.55	
Cc1nc2ccc(NS(=O)(=O)c3ccc(F)cc3F)cc2s1	13 µM (active)	-1.41	
CCOC(=O)CNc1c(-c2ccc(O)cc2)nc2ccccn12	inactive	4.87	
Cc1ccc2c(c1)C(=O)C(=O)N2CCCOc1ccccc1C	inactive	-3.05	
Cc1cccn2c(=O)c3cc(C(N)=S)c(=N)n(CCCOC(C)C)c3nc12	9.2 µM (active)	3.82	
CCOc1ccc(/C=N/n2c(SC)nnc(C(C)(C)C)c2=O)cc1	inactive	-13.9	
COc1ccc(C2C(C(=O)N3CCCCC3)CC(=O)N2c2ccc(OC)cc2)cc1 (stereo not drawn)	inactive	-20	
COc1ccc(/C=N/Nc2nnc(-c3ncc[nH]3)c3ccccc23)cc1	inactive	-1.94	
COc1ccc(OC)c(NC(=O)CCCC(=O)NC2CCCCC2)c1	7.31 µM (active)	-7.97	
COc1ccccc1Cn1c(C)nc2ccccc21	inactive	10.6	
COc1ccc(-c2nc(SCC(=O)NC3CCCCC3)n[nH]2)cc1	inactive	-21.7	
Cc1nc(SCC(=O)NC(=O)NC2CCCCC2)nc(C)c1C	inactive	-13.4	
CC(=O)N1CCc2cc(Br)cc(S(=O)(=O)NCCCN3CCCC(C)C3)c21 (stereo not drawn)	inactive	-1.7	
CCOc1ccc(CNC(=O)C2Cc3cc(S(=O)(=O)N4CCCCC4)ccc3N2C(C)=O)cc1 (stereo not drawn)	inactive	8.5	
CCCN1C2CCCC1CC(NC(=S)NCCCOCC)C2 (stereo not drawn)	inactive	-29.4	
COc1ccc(C)cc1NC(=O)c1ccccc1NS(=O)(=O)c1cccc2cccnc12	inactive	-4.79	
COc1ccc(S(=O)(=O)CCC(=O)Nc2ccc(OC)cc2OC)cc1	inactive	-8.69	
C=C1CCC[C@]2(C)C[C@H]3OC(=O)C(CN4CCOCC4)[C@H]3C[C@@H]12 (stereo partly drawn)	8.2 µM (active)	-15.3	
COc1ccc(C(=O)NCCOc2cccc(OC)c2)cc1	inactive	26.7	
O=C(Cc1ccccc1)c1ccc2c(c1)OCCO2	inactive	9.53	
Cc1nnc2c(NC3CCCC3)nc3ccccc3n12	inactive	9.22	
